From article PMC7862700, “An all-to-all approach to the identification of sequence-specific readers for epigenetic DNA modifications on cytosine” come the findings set out here.

What all share (experiment): DAPPL (digital affinity profiling via proximity ligation, sequencing); 10 mM Tris-HCl pH 7.5, 50 mM NaCl, 1 mM DTT, 4% glycerol, room temperature, 30 min; GST-TFs on glutathione beads, 16-mer random dsDNA library, 0.1% formaldehyde crosslink after washing; high values mean tight binding
What all share (settings): protein: recombinant; tags: N-terminal GST; dsDNA, one strand shown

The target of assay [1] is T1, FLI1 (Homo sapiens, UniProt Q01543 1-452).
T1 sequence: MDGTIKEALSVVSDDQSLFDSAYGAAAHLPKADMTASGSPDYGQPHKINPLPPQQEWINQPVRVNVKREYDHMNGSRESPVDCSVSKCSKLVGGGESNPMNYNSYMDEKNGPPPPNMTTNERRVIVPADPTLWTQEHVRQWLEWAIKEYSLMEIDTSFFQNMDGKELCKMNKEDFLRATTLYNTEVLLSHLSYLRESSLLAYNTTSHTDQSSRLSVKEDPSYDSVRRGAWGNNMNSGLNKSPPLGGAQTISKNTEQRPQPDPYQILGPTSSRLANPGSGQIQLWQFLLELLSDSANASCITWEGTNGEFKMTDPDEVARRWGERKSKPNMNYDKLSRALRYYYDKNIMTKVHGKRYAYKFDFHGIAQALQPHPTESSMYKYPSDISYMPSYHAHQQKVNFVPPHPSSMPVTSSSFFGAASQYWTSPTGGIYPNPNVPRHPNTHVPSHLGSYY
In a few lines:
(§1)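 Each value of binding signal is a hexamer's read frequency for a factor divided by the same hexamer's frequency in the tag-only sample. Barcoded, bead-captured GST fusions of human transcription factors made in yeast were pooled with that sample and incubated with 200 nmole of a random double-stranded 16-mer DNA library in Tris/NaCl/DTT/glycerol buffer at room temperature for 30 min. Washing, 0.1% formaldehyde crosslinking, proximity ligation, PCR and Illumina NextSeq500 sequencing followed.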

The target in assay [2] is T2, ERG (Homo sapiens, UniProt P11308 1-479).
T2 sequence: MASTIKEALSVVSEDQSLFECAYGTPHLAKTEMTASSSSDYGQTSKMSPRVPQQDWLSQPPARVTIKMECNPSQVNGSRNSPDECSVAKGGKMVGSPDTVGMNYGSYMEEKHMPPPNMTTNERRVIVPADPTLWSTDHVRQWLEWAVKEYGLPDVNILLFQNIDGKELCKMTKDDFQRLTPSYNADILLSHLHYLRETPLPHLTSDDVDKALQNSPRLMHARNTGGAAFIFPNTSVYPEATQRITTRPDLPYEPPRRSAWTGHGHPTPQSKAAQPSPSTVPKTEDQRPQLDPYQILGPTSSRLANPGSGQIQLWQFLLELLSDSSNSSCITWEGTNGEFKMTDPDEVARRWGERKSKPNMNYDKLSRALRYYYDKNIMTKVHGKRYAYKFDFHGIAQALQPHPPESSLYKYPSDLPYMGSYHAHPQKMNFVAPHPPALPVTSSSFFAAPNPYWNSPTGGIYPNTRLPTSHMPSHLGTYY
In a few lines:
as §1

The target of assay [3] is T3, ELK3 (Homo sapiens, UniProt P41970 1-407).
T3 sequence: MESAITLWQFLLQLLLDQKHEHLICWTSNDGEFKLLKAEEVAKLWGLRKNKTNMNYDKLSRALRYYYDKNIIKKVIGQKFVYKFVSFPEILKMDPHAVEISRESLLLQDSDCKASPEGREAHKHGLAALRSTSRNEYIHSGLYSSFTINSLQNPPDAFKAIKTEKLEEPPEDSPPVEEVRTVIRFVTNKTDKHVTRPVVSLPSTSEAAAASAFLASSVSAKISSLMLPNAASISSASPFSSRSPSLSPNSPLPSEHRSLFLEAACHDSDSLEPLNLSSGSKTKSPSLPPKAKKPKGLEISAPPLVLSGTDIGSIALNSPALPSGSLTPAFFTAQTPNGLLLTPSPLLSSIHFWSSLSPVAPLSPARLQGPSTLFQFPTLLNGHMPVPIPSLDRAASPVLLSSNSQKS
In a few lines: as §1

Assay [4] deals with T4, SPIC (Homo sapiens, UniProt Q8N5J4 1-248).
T4 sequence: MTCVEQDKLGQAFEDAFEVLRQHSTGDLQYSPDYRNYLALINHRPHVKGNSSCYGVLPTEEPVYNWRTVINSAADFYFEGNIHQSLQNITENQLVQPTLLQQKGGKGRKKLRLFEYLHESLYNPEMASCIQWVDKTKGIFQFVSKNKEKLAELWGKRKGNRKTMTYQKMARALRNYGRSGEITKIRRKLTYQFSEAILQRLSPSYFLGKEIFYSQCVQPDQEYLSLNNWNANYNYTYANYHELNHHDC
A digest of the protocol:
as §1

Assay [5] has as its target ELF4 (Homo sapiens, UniProt Q99607 1-663). In a few lines:
as §1

The target of assay [6] is T5, ELF3 (Homo sapiens, UniProt P78545 1-371).
T5 sequence: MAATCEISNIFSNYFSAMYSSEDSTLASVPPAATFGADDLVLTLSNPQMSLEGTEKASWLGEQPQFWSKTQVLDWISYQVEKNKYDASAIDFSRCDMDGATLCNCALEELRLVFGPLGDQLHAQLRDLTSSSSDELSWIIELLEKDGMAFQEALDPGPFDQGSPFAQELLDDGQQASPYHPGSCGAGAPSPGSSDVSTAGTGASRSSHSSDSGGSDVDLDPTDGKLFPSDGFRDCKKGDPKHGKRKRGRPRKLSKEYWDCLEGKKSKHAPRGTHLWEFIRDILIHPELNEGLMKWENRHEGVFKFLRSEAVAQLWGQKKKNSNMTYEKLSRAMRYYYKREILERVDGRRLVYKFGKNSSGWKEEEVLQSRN
A digest of the protocol: as §1

For assay [7], the target named is ETV1 (Homo sapiens, UniProt P50549 1-477). A digest of the protocol:
as §1

Assay [8] concerns the target T6, ETV3L (Homo sapiens, UniProt Q6ZN32 1-361).
T6 sequence: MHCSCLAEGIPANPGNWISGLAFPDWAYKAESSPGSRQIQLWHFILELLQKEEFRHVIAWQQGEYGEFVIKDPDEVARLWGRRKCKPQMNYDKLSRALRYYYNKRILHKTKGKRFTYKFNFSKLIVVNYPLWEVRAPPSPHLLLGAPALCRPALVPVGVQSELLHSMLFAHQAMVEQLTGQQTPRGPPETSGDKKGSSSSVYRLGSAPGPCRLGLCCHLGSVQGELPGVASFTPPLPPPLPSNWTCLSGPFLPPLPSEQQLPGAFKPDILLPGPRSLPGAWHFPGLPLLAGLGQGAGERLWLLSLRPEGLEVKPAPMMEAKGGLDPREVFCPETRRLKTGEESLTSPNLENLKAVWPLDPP
In a few lines:
as §1

The target of assay [9] is T7, ETS2 (Homo sapiens, UniProt P15036 1-469).
T7 sequence: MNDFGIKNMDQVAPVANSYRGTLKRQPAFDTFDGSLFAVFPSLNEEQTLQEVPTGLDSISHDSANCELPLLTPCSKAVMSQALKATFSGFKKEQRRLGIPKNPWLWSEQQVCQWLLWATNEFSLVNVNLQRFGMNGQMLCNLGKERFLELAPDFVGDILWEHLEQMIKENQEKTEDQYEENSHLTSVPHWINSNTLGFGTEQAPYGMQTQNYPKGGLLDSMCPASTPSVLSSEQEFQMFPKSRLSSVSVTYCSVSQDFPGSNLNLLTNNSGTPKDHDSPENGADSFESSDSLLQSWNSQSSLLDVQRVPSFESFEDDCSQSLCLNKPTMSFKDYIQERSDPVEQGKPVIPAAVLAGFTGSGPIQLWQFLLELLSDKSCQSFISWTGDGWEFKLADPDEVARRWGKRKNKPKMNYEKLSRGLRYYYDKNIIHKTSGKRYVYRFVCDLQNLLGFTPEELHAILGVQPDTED
In a few lines: as §1

Assay [10] has as its target T8, ETV3 (Homo sapiens, UniProt P41162-2 1-143).
T8 sequence: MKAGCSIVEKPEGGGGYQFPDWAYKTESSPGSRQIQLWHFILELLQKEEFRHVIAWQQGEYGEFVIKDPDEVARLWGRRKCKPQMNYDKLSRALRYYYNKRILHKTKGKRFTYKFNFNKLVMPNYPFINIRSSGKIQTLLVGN
In a few lines:
as §1

In assay [11] the target is T9, ELK1 (Homo sapiens, UniProt P19419 1-428).
T9 sequence: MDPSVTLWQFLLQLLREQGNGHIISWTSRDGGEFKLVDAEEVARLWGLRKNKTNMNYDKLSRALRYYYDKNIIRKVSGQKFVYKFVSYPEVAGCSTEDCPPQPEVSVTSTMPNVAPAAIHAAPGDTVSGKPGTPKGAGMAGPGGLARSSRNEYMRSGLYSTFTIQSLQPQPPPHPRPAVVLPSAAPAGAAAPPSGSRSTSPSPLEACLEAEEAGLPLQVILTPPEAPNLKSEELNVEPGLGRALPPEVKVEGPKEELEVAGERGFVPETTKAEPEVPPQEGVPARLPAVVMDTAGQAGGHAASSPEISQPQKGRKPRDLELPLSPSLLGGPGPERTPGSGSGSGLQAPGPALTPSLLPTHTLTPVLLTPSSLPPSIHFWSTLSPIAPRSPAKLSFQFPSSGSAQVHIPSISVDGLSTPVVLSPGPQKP
A digest of the protocol:
as §1

In assay [12] the target is SPIB (Homo sapiens, UniProt Q01892 1-262). A digest of the protocol:
as §1

Assay [13] has as its target T10, ETV7 (Homo sapiens, UniProt Q9Y603 1-341).
T10 sequence: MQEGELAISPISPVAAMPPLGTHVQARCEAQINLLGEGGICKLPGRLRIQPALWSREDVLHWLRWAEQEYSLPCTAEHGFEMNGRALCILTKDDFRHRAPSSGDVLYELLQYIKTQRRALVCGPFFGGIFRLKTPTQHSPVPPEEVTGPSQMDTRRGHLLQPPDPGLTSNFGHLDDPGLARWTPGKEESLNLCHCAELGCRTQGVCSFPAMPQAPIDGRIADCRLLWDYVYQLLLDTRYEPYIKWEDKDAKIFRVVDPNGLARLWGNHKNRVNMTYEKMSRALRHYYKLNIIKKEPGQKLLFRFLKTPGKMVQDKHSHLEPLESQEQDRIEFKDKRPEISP
A digest of the protocol:
as §1

Assay [14] deals with ELF1 (Homo sapiens, UniProt P32519 1-619). In a few lines:
as §1

Chain of SPIB (Q01892 whole entry): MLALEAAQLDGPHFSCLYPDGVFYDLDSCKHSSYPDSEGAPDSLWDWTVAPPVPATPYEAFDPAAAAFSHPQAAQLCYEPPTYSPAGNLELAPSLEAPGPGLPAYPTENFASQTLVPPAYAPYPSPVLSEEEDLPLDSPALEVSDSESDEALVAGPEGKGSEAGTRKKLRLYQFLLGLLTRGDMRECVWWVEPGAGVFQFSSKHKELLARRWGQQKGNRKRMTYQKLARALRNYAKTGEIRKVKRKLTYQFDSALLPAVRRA
Chain of ELF4 (Q99607 whole entry): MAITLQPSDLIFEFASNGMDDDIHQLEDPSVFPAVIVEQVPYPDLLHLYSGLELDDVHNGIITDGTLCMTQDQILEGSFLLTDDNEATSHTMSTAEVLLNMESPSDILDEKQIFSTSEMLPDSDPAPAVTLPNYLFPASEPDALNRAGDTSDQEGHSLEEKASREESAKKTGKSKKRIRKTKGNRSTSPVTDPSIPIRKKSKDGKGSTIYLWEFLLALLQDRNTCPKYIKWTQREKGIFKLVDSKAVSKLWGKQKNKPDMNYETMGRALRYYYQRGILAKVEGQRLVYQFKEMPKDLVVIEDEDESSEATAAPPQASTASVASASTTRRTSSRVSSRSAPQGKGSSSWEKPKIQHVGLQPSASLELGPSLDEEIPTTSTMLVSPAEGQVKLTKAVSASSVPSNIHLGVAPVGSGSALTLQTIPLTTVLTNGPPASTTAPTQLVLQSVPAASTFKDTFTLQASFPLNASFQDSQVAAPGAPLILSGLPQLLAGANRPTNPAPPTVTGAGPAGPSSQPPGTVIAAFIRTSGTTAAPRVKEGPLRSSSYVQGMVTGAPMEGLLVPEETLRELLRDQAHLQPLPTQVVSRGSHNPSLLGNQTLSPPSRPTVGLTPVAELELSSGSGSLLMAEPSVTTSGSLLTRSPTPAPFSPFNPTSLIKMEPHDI
Chain of ELF1 (P32519 whole entry): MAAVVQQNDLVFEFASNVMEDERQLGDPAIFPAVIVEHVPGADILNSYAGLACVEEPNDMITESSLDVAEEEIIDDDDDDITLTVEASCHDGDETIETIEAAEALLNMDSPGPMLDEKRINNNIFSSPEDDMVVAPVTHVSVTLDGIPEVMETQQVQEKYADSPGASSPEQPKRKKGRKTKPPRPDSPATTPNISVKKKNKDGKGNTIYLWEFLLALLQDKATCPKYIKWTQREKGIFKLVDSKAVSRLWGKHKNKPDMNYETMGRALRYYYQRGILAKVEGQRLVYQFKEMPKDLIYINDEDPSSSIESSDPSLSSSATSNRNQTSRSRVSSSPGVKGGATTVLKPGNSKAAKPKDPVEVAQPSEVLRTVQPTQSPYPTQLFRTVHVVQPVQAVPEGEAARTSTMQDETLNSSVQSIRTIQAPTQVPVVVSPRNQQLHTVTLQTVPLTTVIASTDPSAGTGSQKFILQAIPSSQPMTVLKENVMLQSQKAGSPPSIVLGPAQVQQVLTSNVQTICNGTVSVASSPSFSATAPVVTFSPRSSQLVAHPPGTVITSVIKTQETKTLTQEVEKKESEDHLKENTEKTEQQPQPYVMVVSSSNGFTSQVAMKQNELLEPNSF
Chain of ETV1 (P50549 whole entry): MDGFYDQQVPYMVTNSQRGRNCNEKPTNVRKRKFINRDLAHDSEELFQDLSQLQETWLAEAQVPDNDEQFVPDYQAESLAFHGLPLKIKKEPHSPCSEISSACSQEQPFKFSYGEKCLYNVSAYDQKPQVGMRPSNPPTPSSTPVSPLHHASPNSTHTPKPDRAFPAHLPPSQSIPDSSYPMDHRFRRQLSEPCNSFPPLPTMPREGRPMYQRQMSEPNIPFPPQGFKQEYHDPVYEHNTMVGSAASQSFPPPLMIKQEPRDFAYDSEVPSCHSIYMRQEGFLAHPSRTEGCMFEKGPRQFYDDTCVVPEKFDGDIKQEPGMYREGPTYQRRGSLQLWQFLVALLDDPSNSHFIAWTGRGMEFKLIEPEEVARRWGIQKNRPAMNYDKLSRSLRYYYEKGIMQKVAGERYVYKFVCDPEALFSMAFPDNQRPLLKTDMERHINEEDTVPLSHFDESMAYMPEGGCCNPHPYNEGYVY

As for GATACA, the binding signal in [1] was 1.03 fold enrichment (6-mer frequency, TF over GST control); in [2], 1.03 fold enrichment (6-mer frequency, TF over GST control); in assay [3], 1.03 fold enrichment (6-mer frequency, TF over GST control); in assay [4], 1.07 fold enrichment (6-mer frequency, TF over GST control); in [5], 1.08 fold enrichment (6-mer frequency, TF over GST control); in assay [6], 1.08 fold enrichment (6-mer frequency, TF over GST control). The binding signal in assay [7] was 1.06 fold enrichment (6-mer frequency, TF over GST control); in [8], 1.05 fold enrichment (6-mer frequency, TF over GST control); in [9], 1.05 fold enrichment (6-mer frequency, TF over GST control); in [10] it was 1.01 fold enrichment (6-mer frequency, TF over GST control).
For the sequence CCCGCG, the binding signal in assay [1] was 1.02 fold enrichment (6-mer frequency, TF over GST control); in assay [11] it was 1.05 fold enrichment (6-mer frequency, TF over GST control); in assay [2], 1.02 fold enrichment (6-mer frequency, TF over GST control); in [12], 1.11 fold enrichment (6-mer frequency, TF over GST control); in assay [4], 1.05 fold enrichment (6-mer frequency, TF over GST control); in assay [13], 1.03 fold enrichment (6-mer frequency, TF over GST control). In [10], the binding signal is 1.01 fold enrichment (6-mer frequency, TF over GST control).
Turning to CAAAGT, the binding signal was 1.01 fold enrichment (6-mer frequency, TF over GST control) in assay [1]; 1.03 fold enrichment (6-mer frequency, TF over GST control) in [14]; 1.04 fold enrichment (6-mer frequency, TF over GST control) in [12]; 1.06 fold enrichment (6-mer frequency, TF over GST control) in assay [3]; 1.03 fold enrichment (6-mer frequency, TF over GST control) in [5]; 1 fold enrichment (6-mer frequency, TF over GST control) in assay [13].
